Experimental findings from publication PMC7862700, “An all-to-all approach to the identification of sequence-specific readers for epigenetic DNA modifications on cytosine” are described below.

Holding throughout (assay): DAPPL (digital affinity profiling via proximity ligation, sequencing); 10 mM Tris-HCl pH 7.5, 50 mM NaCl, 1 mM DTT, 4% glycerol, room temperature, 30 min; GST-TFs on glutathione beads, 16-mer random dsDNA library, 0.1% formaldehyde crosslink after washing; high values mean tight binding
One assay deals with T1, FEV (Homo sapiens, UniProt Q99581 1-238).
T1 sequence: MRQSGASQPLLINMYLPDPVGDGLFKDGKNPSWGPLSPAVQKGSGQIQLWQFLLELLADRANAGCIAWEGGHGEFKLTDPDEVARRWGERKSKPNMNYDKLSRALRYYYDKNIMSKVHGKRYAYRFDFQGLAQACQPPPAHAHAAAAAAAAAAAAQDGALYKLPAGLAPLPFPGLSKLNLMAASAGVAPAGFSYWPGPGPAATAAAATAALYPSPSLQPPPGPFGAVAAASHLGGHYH
The following applies: protein: recombinant; tags: N-terminal GST; dsDNA, one strand shown. In a few lines:
(§1)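 Pools of DNA-barcoded human transcription factors, expressed in yeast as GST fusions on glutathione beads and combined with a tag-only sample, were incubated with 200 nmole of a 16-mer random double-stranded DNA library. Incubation took 30 min at room temperature in Tris/NaCl/DTT/glycerol buffer and was followed by washing, 0.1% formaldehyde crosslinking, proximity ligation (BsaI/T4 ligase, 1 h, 37 °C), PCR amplification and sequencing on an Illumina NextSeq500. Binding signal is the ratio of a hexamer's read frequency for a factor to its frequency for the tag-only sample.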

For a further assay, the target named is ETV5 (Homo sapiens, UniProt P41161 1-510). The following applies: protein: recombinant; tags: N-terminal GST; dsDNA, one strand shown. The method in brief:
as §1

The target in the next assay is HSF1 (Homo sapiens, UniProt Q00613 1-529). The following applies: protein: recombinant; tags: N-terminal GST; chain copies: 3; dsDNA, one strand shown. The method in brief:
as §1

Another assay concerns the target T2, SPIC (Homo sapiens, UniProt Q8N5J4 1-248).
T2 sequence: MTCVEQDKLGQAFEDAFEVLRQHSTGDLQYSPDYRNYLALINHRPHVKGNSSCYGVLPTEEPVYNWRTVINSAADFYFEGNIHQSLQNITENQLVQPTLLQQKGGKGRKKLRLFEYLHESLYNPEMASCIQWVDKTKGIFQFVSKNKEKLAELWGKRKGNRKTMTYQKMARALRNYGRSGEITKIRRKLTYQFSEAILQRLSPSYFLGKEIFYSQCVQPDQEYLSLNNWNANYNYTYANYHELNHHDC
Conditions: protein: recombinant; tags: N-terminal GST; dsDNA, one strand shown. The method in brief: as §1

The target in the next assay is ELF4 (Homo sapiens, UniProt Q99607 1-663). The following applies: protein: recombinant; tags: N-terminal GST; dsDNA, one strand shown. In a few lines:
as §1

The next assay addresses T3, ELK4 (Homo sapiens, UniProt P28324-2 1-405).
T3 sequence: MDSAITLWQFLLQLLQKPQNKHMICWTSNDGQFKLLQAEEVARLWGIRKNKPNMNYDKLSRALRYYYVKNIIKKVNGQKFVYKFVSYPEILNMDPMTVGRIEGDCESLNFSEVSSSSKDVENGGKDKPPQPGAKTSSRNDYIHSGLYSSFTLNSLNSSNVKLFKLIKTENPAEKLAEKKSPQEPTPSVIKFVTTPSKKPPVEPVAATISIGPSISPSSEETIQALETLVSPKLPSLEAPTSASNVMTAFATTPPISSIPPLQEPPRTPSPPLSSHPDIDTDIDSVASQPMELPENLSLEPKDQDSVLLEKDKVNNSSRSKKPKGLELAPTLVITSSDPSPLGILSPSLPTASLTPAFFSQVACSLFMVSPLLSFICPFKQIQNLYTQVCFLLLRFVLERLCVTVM
Conditions: protein: recombinant; tags: N-terminal GST; dsDNA, one strand shown. In a few lines:
as §1

Another assay deals with T4, ETV2 (Homo sapiens, UniProt O00321 1-342).
T4 sequence: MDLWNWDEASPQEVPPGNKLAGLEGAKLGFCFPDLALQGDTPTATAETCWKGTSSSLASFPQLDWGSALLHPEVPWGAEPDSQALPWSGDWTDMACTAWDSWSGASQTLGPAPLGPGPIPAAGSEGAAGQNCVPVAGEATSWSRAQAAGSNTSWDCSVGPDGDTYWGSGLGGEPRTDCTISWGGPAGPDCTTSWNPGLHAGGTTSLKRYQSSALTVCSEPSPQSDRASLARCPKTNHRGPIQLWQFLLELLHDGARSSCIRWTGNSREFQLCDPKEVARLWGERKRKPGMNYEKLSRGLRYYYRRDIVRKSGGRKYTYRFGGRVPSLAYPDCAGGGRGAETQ
The following applies: protein: recombinant; tags: N-terminal GST; dsDNA, one strand shown. The method in brief: as §1

In a further assay the target is T5, ELF3 (Homo sapiens, UniProt P78545 1-371).
T5 sequence: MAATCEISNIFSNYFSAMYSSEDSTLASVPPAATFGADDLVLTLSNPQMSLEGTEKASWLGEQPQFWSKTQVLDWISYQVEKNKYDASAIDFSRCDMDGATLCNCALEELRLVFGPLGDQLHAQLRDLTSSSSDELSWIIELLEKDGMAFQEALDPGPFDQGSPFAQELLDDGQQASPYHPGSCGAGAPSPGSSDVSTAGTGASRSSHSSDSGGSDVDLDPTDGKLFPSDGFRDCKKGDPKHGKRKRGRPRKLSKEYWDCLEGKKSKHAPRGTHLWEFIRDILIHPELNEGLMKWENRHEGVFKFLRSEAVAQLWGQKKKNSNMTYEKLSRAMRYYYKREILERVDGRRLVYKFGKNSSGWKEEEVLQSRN
The following applies: protein: recombinant; tags: N-terminal GST; dsDNA, one strand shown. The method in brief:
as §1

A further assay deals with CRX (Homo sapiens, UniProt O43186 1-299). The following applies: protein: recombinant; tags: N-terminal GST; dsDNA, one strand shown. The method in brief: as §1
Sequence of CRX (O43186 whole entry): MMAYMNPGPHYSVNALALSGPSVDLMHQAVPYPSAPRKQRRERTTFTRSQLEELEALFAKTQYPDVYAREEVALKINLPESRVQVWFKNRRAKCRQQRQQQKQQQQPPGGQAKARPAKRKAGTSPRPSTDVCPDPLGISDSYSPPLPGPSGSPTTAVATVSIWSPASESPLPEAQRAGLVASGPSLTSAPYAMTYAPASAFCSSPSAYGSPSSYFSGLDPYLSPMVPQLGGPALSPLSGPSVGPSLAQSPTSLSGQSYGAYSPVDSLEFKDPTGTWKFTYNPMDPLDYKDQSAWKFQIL
For another assay, the target named is ETV1 (Homo sapiens, UniProt P50549 1-477). Conditions: protein: recombinant; tags: N-terminal GST; dsDNA, one strand shown. The method in brief:
as §1

The next assay has as its target T6, ERF (Homo sapiens, UniProt P50548 1-548).
T6 sequence: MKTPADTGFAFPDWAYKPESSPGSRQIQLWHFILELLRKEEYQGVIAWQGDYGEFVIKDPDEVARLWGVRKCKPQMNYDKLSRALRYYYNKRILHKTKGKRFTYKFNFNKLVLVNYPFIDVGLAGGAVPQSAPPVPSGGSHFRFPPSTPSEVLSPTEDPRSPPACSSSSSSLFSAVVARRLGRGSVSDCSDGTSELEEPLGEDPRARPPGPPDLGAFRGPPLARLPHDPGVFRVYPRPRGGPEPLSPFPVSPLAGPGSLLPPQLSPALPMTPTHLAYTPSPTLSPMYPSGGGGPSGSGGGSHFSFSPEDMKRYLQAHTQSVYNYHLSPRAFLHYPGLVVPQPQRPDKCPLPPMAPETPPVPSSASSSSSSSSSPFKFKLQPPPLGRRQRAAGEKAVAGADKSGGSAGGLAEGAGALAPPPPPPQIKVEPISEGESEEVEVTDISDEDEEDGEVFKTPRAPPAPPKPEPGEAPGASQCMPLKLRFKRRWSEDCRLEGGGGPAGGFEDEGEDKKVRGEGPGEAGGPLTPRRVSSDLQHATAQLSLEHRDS
Conditions: protein: recombinant; tags: N-terminal GST; dsDNA, one strand shown. In a few lines: as §1

A further assay has as its target T7, ETV3L (Homo sapiens, UniProt Q6ZN32 1-361).
T7 sequence: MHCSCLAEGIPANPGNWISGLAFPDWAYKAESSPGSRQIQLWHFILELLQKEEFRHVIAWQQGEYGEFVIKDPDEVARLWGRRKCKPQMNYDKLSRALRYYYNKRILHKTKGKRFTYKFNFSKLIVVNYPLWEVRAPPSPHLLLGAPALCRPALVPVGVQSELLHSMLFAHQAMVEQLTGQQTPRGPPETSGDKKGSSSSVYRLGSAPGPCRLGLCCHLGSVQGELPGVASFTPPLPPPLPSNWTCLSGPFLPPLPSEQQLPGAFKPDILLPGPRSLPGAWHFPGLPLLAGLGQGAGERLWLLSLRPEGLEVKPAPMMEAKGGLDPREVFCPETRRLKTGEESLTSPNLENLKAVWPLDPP
Conditions: protein: recombinant; tags: N-terminal GST; dsDNA, one strand shown. The method in brief:
as §1

The target in a further assay is T8, ETS2 (Homo sapiens, UniProt P15036 1-469).
T8 sequence: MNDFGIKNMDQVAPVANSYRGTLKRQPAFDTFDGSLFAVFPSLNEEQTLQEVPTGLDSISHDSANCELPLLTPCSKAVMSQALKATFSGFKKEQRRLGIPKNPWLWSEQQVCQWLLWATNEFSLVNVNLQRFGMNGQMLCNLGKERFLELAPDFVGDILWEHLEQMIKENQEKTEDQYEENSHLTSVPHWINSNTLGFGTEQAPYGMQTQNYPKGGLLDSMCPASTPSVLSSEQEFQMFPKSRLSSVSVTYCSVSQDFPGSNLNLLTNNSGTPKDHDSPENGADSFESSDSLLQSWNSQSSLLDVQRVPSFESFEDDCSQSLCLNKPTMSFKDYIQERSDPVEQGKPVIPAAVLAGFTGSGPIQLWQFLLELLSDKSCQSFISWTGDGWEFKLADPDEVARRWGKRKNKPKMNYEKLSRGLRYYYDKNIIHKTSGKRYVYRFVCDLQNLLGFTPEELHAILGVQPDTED
The following applies: protein: recombinant; tags: N-terminal GST; dsDNA, one strand shown. In a few lines: as §1

In another assay the target is T9, SPDEF (Homo sapiens, UniProt O95238 1-335).
T9 sequence: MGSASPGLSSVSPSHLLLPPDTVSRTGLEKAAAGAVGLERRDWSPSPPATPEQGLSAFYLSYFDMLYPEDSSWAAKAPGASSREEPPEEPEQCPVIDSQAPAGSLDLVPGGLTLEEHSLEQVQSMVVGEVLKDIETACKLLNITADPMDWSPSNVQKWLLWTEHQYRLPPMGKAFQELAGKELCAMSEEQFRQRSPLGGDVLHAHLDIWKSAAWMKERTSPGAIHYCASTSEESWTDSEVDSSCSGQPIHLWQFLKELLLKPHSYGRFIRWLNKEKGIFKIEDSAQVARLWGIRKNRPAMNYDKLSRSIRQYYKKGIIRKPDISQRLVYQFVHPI
Conditions: protein: recombinant; tags: N-terminal GST; dsDNA, one strand shown. In a few lines:
as §1

The next assay concerns the target T10, ETV7 (Homo sapiens, UniProt Q9Y603 1-341).
T10 sequence: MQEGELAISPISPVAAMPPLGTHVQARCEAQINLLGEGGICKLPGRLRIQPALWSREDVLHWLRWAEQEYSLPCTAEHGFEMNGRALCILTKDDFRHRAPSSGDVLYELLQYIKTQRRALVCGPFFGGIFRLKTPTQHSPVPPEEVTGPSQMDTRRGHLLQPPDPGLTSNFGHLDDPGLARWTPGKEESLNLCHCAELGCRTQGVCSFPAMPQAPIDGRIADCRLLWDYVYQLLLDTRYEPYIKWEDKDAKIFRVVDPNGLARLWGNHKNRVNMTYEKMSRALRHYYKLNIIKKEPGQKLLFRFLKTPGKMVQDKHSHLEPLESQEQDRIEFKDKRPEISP
The following applies: protein: recombinant; tags: N-terminal GST; dsDNA, one strand shown. In a few lines:
as §1

In the next assay the target is T11, ELF5 (Homo sapiens, UniProt Q9UKW6-2 1-255).
T11 sequence: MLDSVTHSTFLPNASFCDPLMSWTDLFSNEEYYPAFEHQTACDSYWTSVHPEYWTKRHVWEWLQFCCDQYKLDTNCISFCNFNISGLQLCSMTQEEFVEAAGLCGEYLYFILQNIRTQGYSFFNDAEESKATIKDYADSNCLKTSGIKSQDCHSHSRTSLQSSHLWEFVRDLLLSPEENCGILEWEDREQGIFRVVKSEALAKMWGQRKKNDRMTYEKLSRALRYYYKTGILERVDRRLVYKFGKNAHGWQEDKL
The following applies: protein: recombinant; tags: N-terminal GST; dsDNA, one strand shown. The method in brief:
as §1

A further assay deals with T12, ETV3 (Homo sapiens, UniProt P41162-2 1-143).
T12 sequence: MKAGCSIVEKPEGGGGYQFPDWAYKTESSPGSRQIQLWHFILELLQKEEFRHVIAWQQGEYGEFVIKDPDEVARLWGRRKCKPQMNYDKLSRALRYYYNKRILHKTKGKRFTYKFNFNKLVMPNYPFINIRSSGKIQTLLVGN
Conditions: protein: recombinant; tags: N-terminal GST; dsDNA, one strand shown. The method in brief: as §1

The target in another assay is ETV6 (Homo sapiens, UniProt P41212 1-452). The following applies: protein: recombinant; tags: N-terminal GST; dsDNA, one strand shown. In a few lines: as §1
Sequence of ETV6 (P41212 whole entry): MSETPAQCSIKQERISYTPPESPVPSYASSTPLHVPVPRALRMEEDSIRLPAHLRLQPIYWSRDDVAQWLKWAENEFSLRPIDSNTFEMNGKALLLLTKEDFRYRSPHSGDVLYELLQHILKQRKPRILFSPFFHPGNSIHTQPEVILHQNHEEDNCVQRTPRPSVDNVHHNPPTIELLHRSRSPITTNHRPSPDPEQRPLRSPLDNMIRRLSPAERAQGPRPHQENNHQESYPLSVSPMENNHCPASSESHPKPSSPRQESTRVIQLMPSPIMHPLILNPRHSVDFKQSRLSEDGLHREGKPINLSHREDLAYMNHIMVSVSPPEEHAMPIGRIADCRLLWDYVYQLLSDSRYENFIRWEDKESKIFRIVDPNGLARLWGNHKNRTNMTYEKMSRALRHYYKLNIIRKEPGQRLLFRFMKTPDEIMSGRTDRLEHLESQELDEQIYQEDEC

Sequence of ETV5 (P41161 whole entry): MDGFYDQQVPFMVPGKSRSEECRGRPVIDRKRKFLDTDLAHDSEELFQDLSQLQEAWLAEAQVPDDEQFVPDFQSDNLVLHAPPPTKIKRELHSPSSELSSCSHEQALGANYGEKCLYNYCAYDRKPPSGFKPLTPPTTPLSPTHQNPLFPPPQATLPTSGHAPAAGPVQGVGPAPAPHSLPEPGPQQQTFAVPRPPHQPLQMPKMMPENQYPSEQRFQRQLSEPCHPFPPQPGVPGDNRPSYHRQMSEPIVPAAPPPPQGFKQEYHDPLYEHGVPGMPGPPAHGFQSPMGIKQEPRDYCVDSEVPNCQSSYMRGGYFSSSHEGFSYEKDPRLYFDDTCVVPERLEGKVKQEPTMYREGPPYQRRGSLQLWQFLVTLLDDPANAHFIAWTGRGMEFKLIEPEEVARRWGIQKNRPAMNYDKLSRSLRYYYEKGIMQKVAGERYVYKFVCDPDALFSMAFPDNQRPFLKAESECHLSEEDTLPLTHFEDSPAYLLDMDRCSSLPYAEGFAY
Sequence of HSF1 (Q00613 whole entry): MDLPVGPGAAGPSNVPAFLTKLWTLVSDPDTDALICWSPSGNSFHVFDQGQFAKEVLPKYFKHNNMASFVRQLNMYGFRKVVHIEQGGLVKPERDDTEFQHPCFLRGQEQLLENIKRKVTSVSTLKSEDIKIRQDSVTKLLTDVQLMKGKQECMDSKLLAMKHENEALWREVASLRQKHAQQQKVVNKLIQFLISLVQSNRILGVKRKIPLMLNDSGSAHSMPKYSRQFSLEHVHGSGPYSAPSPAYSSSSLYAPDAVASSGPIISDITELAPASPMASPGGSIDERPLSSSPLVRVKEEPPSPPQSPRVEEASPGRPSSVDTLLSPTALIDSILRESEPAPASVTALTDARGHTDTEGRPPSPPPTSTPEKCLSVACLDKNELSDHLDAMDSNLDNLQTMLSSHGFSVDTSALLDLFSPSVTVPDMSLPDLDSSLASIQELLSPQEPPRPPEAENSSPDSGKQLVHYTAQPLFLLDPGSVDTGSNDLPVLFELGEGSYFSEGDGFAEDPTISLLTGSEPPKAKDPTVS
Sequence of ETV1 (P50549 whole entry): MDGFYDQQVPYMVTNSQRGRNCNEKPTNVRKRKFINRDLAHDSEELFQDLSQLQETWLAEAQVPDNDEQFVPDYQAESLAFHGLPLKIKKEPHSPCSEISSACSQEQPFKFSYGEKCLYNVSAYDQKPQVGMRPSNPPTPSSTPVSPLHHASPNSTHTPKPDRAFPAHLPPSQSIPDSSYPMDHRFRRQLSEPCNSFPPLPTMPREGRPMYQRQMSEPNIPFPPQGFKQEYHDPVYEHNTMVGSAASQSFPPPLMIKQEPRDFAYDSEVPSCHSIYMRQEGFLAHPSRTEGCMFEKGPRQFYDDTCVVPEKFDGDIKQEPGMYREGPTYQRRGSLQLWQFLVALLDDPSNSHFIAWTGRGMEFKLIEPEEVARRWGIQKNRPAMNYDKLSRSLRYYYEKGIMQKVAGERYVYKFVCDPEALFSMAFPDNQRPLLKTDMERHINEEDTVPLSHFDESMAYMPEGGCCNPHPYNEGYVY
Sequence of ELF4 (Q99607 whole entry): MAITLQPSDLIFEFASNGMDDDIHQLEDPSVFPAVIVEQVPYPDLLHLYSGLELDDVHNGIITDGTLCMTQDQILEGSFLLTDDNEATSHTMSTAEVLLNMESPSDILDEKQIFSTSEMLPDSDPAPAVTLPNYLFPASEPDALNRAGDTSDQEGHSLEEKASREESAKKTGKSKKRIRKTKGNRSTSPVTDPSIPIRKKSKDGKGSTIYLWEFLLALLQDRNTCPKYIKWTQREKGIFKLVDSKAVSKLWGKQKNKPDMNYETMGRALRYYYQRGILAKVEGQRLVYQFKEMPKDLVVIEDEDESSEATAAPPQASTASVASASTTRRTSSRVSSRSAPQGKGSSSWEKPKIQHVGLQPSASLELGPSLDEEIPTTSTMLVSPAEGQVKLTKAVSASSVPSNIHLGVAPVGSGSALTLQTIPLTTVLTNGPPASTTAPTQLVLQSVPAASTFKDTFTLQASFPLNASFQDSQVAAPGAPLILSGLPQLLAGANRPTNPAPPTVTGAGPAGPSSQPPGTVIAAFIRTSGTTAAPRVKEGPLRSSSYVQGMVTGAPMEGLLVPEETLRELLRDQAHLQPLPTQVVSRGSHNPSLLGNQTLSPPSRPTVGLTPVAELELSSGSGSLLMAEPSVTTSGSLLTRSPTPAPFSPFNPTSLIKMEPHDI

Regarding ATCTCC, the binding signal with FEV is 1.5 fold enrichment (6-mer frequency, TF over GST control); in the assay with ETV5, 1.48 fold enrichment (6-mer frequency, TF over GST control); with HSF1, 1.67 fold enrichment (6-mer frequency, TF over GST control); in the assay with SPIC, 1.49 fold enrichment (6-mer frequency, TF over GST control); with ELF4, 1.57 fold enrichment (6-mer frequency, TF over GST control); with ELK4 it was 1.47 fold enrichment (6-mer frequency, TF over GST control). For the same sequence, the binding signal is 1.48 fold enrichment (6-mer frequency, TF over GST control) with ETV2; 1.3 fold enrichment (6-mer frequency, TF over GST control) with ELF3; 2.01 fold enrichment (6-mer frequency, TF over GST control) in the assay with CRX; 1.57 fold enrichment (6-mer frequency, TF over GST control) with ETV1; 1.47 fold enrichment (6-mer frequency, TF over GST control) with ERF; 1.46 fold enrichment (6-mer frequency, TF over GST control) in the assay with ETV3L. The binding signal with ETS2 is 1.5 fold enrichment (6-mer frequency, TF over GST control); in the assay with SPDEF it was 1.68 fold enrichment (6-mer frequency, TF over GST control); with ETV7, 1.31 fold enrichment (6-mer frequency, TF over GST control); with ELF5 it was 1.53 fold enrichment (6-mer frequency, TF over GST control); in the assay with ETV3, 1.44 fold enrichment (6-mer frequency, TF over GST control); with ETV6, 1.51 fold enrichment (6-mer frequency, TF over GST control).
